According to the supplement of paper PMC10849652:
Of roughly 7,900 targets only a part is listed; those with a hit were picked by preference. About 0.6% of all pairs of compound and target were hits. A number with no mark means an inactive call.

Legend:
Assay in all cases: log2 fold change, soluble protein after heating vs DMSO (PISA); higher = thermal stabilisation; K562 cells, 10 uM, 30 min; active = over 0.2 and 3.5 SD of the protein, either way, in both replicates (recomputed)
[1] = compound: COC1=CC=C(C=C1)CN2C=CC3=C2C=C(C=C3)C(=O)NO
Procedure, shortened: (§1)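 Soluble protein was quantified by TMTpro 16plex LC-MS/MS after channel sums were equalised. It was obtained as the supernatant after 21,000xg for 90 min from pooled aliquots of K562 cells (2×10^6 cells/mL, 10 μM compound, 30 min) heated for 3 min across 48°C-58°C and extracted in PBS with 0.5% NP-40 at 4°C. Thermal stability values are relative to control samples and come from duplicates. They are given as log2 fold changes.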

filanesib = compound: CON(C)C(=O)N1N=C(c2cc(F)ccc2F)S[C@@]1(CCCN)c1ccccc1 [filanesib]
Procedure, shortened: as §1

zotarolimus = compound: CO[C@H]1C[C@@H]2CC[C@@H](C)[C@@](O)(O2)C(=O)C(=O)N2CCCC[C@H]2C(=O)O[C@H]([C@H](C)C[C@@H]2CC[C@H](n3cnnn3)[C@H](OC)C2)CC(=O)[C@H](C)/C=C(\C)[C@@H](O)[C@@H](OC)C(=O)[C@H](C)C[C@H](C)/C=C/C=C/C=C/1C [zotarolimus]
Procedure, shortened: as §1

idasanutlin = compound: COc1cc(C(=O)O)ccc1NC(=O)[C@@H]1N[C@@H](CC(C)(C)C)[C@](C#N)(c2ccc(Cl)cc2F)[C@H]1c1cccc(Cl)c1F [idasanutlin]
Procedure, shortened: as §1

alisertib = compound: COc1cc(Nc2ncc3c(n2)-c2ccc(Cl)cc2C(c2c(F)cccc2OC)=NC3)ccc1C(=O)O [alisertib]
Procedure, shortened: as §1

[2] = compound: COc1cc2nc(-c3cc(F)ccc3O)nc(N[C@@H]3CNC[C@H]3C(C)(C)O)c2cc1OC
Procedure, shortened: as §1

gefitinib = compound: COc1cc2ncnc(Nc3ccc(F)c(Cl)c3)c2cc1OCCCN1CCOCC1 [gefitinib]
Procedure, shortened: as §1

[3] = compound: COc1cccc2cc(-c3nc([C@H]4CC[C@H](C(=O)O)CC4)n4ncnc(N)c34)[nH]c12
Procedure, shortened: as §1

lapatinib = compound: CS(=O)(=O)CCNCc1ccc(-c2ccc3ncnc(Nc4ccc(OCc5cccc(F)c5)c(Cl)c4)c3c2)o1 [lapatinib]
Procedure, shortened: as §1

pictilisib = compound: CS(=O)(=O)N1CCN(Cc2cc3nc(-c4cccc5[nH]ncc45)nc(N4CCOCC4)c3s2)CC1 [pictilisib]
Procedure, shortened: as §1

[4] = compound: CS(=O)(=O)c1ccc(-c2cnc(N)c(C(=O)Nc3ccccc3)n2)cc1
Procedure, shortened: as §1

crizotinib = compound: C[C@@H](Oc1cc(-c2cnn(C3CCNCC3)c2)cnc1N)c1c(Cl)ccc(F)c1Cl [crizotinib]
Procedure, shortened: as §1

[5] = compound: C[C@@H]1COCCN1C2=NC(=NC(=C2)C3(CC3)S(=O)(=O)C)C4=C5C=CNC5=CC=C4
Procedure, shortened: as §1

[6] = compound: C[C@H](C1=CC=C(C=C1)C(=O)NC2=C3C=CNC3=NC=C2)N
Procedure, shortened: as §1

duvelisib = compound: C[C@H](Nc1ncnc2nc[nH]c12)c1cc2cccc(Cl)c2c(=O)n1-c1ccccc1 [duvelisib]
Procedure, shortened: as §1

gandotinib = compound: Cc1cc(Nc2cc(CN3CCOCC3)c3nc(C)c(Cc4ccc(Cl)cc4F)n3n2)n[nH]1 [gandotinib]
Procedure, shortened: as §1

tozasertib = compound: Cc1cc(Nc2cc(N3CCN(C)CC3)nc(Sc3ccc(NC(=O)C4CC4)cc3)n2)n[nH]1 [tozasertib]
Procedure, shortened: as §1

[7] = compound: Cc1cc(SCc2sc(-c3ccc(C(F)(F)F)cc3)nc2C)ccc1OCC(=O)O
Procedure, shortened: as §1

doramapimod = compound: Cc1ccc(-n2nc(C(C)(C)C)cc2NC(=O)Nc2ccc(OCCN3CCOCC3)c3ccccc23)cc1 [doramapimod]
Procedure, shortened: as §1

ispinesib = compound: Cc1ccc(C(=O)N(CCCN)[C@@H](c2nc3cc(Cl)ccc3c(=O)n2Cc2ccccc2)C(C)C)cc1 [ispinesib]
Procedure, shortened: as §1

Sequence of UniProt Q8IWV8 (Q8IWV8 whole entry, looked up): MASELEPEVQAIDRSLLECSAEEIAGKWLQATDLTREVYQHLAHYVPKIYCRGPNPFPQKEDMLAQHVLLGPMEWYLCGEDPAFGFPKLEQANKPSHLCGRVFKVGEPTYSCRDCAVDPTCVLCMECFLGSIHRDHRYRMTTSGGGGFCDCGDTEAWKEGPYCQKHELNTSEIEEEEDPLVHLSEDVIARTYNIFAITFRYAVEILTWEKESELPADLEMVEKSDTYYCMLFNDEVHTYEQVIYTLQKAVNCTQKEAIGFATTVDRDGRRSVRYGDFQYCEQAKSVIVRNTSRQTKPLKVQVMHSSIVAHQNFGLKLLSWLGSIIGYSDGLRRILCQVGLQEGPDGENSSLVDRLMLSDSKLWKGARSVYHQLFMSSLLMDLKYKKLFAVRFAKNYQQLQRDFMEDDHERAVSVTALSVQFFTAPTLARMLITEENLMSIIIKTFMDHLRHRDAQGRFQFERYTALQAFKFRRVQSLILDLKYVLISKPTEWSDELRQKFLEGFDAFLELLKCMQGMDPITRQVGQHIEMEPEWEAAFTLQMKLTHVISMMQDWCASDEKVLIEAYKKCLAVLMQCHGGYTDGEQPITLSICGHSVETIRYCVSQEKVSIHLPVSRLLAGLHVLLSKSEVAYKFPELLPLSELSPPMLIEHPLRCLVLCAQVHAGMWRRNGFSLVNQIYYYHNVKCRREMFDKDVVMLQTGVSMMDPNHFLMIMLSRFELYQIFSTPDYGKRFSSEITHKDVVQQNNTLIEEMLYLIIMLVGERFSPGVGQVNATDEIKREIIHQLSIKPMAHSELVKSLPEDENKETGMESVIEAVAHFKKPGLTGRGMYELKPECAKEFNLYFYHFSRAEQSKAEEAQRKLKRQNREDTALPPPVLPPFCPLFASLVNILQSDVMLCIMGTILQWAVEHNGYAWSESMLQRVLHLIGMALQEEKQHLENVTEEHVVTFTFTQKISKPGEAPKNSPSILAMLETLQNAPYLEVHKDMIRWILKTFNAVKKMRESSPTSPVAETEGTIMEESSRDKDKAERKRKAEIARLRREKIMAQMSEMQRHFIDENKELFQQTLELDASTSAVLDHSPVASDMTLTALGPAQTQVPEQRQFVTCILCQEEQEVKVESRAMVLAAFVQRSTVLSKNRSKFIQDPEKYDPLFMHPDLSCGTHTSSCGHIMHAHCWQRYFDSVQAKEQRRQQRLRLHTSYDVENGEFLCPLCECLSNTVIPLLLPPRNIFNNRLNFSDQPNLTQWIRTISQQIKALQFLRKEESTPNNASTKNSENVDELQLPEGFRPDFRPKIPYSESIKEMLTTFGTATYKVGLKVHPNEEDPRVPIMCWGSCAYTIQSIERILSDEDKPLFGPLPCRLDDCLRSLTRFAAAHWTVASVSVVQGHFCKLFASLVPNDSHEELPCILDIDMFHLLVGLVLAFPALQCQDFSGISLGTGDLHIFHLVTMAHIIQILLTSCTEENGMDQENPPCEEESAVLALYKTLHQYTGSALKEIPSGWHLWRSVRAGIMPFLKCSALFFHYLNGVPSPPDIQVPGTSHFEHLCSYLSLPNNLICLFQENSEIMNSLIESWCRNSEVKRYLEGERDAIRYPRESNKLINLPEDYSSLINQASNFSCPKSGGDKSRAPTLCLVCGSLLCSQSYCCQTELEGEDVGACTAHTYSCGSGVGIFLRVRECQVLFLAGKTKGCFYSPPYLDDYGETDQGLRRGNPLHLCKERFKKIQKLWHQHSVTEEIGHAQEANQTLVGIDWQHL
Sequence of UniProt Q9H270 (Q9H270 whole entry, looked up): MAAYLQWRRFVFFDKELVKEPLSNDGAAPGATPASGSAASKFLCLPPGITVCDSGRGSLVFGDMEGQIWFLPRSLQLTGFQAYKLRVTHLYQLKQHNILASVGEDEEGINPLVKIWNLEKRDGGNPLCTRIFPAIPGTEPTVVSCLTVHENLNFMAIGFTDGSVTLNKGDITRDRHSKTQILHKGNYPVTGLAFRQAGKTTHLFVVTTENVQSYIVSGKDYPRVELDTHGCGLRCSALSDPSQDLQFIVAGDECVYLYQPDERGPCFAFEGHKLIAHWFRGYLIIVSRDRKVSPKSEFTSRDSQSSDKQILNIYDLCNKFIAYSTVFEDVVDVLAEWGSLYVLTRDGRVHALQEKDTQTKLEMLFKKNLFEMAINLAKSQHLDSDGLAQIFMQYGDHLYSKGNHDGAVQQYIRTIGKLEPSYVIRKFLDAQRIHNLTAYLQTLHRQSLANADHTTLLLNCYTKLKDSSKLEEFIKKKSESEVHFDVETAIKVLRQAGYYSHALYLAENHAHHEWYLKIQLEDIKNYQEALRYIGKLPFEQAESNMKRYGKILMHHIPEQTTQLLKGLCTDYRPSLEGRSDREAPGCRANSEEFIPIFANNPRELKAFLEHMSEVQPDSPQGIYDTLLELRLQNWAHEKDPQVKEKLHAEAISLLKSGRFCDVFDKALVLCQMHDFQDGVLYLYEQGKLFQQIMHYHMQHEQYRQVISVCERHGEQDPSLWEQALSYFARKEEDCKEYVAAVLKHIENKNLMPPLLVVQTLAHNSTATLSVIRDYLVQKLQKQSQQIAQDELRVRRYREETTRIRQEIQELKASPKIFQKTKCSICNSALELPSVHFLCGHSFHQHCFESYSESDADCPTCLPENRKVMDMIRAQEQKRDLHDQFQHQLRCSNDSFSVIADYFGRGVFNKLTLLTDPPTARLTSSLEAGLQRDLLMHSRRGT
Sequence of UniProt Q641Q2 (Q641Q2 whole entry, looked up): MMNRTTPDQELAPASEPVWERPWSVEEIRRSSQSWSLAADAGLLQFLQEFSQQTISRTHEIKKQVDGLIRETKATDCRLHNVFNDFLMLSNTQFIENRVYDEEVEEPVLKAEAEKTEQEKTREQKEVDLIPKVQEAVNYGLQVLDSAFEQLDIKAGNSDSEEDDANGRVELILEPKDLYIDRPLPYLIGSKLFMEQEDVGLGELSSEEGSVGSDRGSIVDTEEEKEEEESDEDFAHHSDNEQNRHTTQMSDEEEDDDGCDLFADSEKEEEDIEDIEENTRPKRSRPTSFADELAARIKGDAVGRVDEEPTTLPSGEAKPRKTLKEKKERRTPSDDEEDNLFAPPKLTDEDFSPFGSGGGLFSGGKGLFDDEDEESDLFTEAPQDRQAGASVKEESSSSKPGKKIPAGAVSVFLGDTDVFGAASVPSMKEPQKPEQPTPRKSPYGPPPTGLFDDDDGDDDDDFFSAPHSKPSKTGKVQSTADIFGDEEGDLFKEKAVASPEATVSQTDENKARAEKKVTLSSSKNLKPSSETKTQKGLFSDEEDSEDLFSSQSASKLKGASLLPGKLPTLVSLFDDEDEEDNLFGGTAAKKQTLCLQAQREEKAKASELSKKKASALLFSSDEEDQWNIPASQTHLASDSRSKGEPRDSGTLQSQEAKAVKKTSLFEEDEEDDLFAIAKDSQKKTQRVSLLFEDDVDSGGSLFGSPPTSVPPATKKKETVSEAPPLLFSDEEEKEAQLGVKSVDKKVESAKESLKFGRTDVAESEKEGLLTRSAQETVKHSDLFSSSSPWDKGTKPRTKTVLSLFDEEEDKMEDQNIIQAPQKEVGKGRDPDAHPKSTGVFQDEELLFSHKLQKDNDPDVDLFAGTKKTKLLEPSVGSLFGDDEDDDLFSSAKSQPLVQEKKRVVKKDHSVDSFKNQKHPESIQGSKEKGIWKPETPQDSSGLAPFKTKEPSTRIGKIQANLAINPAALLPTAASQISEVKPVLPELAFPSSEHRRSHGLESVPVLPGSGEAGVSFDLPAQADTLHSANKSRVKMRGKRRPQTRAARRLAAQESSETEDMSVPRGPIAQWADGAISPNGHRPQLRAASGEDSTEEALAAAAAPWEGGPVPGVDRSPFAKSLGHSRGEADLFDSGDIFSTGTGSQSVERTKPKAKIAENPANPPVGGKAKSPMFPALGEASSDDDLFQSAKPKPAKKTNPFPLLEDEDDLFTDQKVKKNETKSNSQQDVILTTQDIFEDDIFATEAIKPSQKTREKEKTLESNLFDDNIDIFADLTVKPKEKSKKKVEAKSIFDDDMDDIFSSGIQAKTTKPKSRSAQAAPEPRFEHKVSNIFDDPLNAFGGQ
Sequence of UniProt Q8NEZ2 (Q8NEZ2 whole entry, looked up): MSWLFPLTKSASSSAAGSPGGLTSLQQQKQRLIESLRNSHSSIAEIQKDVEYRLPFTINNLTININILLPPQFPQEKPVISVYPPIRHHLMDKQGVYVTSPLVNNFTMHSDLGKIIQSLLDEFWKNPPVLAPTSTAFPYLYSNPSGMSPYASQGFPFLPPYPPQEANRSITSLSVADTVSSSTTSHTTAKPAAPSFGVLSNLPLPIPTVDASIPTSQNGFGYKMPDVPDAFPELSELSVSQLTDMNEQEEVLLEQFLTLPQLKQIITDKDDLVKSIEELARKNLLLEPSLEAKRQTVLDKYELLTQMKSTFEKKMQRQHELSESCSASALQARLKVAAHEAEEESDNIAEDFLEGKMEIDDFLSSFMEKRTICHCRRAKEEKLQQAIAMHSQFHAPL
Sequence of UniProt Q86SZ2 (Q86SZ2 whole entry, looked up): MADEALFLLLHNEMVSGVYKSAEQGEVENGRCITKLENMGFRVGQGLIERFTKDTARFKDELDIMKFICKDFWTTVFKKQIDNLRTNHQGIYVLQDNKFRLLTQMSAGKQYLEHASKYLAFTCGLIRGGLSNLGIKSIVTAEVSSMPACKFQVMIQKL
Sequence of UniProt O75554 (O75554 whole entry, looked up): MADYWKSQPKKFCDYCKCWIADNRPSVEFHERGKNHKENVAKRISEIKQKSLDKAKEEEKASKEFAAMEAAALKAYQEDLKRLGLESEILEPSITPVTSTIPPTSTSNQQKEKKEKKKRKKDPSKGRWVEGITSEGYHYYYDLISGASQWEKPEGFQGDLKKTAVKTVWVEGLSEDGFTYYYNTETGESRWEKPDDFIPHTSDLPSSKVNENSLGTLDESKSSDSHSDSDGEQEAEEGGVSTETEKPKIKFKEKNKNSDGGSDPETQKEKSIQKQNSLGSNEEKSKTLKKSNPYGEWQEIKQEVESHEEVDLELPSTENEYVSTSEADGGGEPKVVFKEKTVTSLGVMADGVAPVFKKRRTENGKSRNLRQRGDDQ

| Target | log2 fold change [1] | log2 fold change (filanesib) | log2 fold change (zotarolimus) | log2 fold change (idasanutlin) | log2 fold change (alisertib) | log2 fold change [2] | log2 fold change (gefitinib) | log2 fold change [3] | log2 fold change (lapatinib) | log2 fold change (pictilisib) | log2 fold change [4] | log2 fold change (crizotinib) | log2 fold change [5] | log2 fold change [6] | log2 fold change (duvelisib) | log2 fold change (gandotinib) | log2 fold change (tozasertib) | log2 fold change [7] | log2 fold change (doramapimod) | log2 fold change (ispinesib) |
| --- | --- | --- | --- | --- | --- | --- | --- | --- | --- | --- | --- | --- | --- | --- | --- | --- | --- | --- | --- | --- |
| VPS35L (UniProt Q7Z3J2) | 0.028 | 0.049 | -0.016 | -0.118 | 0.041 | 0.058 | 0.059 | -0.032 | -0.05 | 0.061 | 0.054 | -0.128 | -0.043 | 0.186 | 0.033 | 0 | 0.026 | 0.023 | 0.02 | -0.11 |
| UBR2 (UniProt Q8IWV8) | -0.016 | 0.027 | -0.105 | 0.054 | -0.041 | 0.024 | -0.021 | 0.061 | 0.052 | 0.036 | 0 | -0.027 | -0.063 | 0.166 | 0.008 | 0 | -0.03 | 0.135 | 0.073 | -0.141 |
| TRAPPC11 (UniProt Q7Z392) | 0.015 | -0.018 | 0.024 | -0.039 | -0.052 | -0.03 | -0.012 | -0.019 | -0.014 | 0.042 | -0.004 | 0.008 | 0.051 | 0.075 | 0.043 | -0.047 | 0.021 | 0.1 | 0.028 | -0.079 |
| WDR7 (UniProt Q9Y4E6) | -0.04 | 0.084 | 0.045 | -0.016 | -0.076 | -0.102 | -0.027 | -0.074 | 0.003 | -0.097 | 0.025 | 0.024 | -0.029 | -0.096 | 0.042 | -0.009 | -0.003 | 0.08 | 0.065 | -0.075 |
| WDR62 isoform 4 (UniProt O43379) | -0.036 | 0.016 | 0.028 | 0.02 | -0.024 | -0.026 | 0.049 | 0.046 | 0.054 | 0.015 | 0.064 | -0.137 | 0.07 | -0.064 | 0.011 | -0.204 (active) | -0.068 | -0.016 | -0.057 | -0.02 |
| TRAPPC3 (UniProt O43617) | -0.141 | -0.069 | -0.037 | -0.025 | -0.055 | 0.012 | 0.007 | 0.067 | 0.023 | 0.023 | -0.003 | 0.002 | 0.074 | -0.006 | 0.06 | -0.048 | 0.028 | 0.017 | -0.008 | -0.023 |
| UTP14A (UniProt Q9BVJ6) | -0.114 | 0.336 | -0.022 | 0.161 | -0.077 | -0.111 | -0.062 | -0.138 | 0.156 | -0.174 | -0.059 | -0.035 | -0.382 | 0.274 | -0.128 | 0.151 | 0.05 | 0.065 | 0.172 | -0.171 |
| VPS33B (UniProt Q9H267) | 0.027 | 0.011 | 0.026 | -0.036 | -0.116 | -0.046 | 0.118 | -0.147 | 0.011 | -0.035 | 0.05 | -0.182 | -0.022 | 0.063 | -0.004 | -0.114 | 0.012 | 0.085 | -0.01 | -0.149 |
| TRAPPC6B (UniProt Q86SZ2) | 0.055 | -0.023 | 0.012 | -0.023 | -0.009 | -0.003 | 0.042 | 0.028 | 0.019 | 0.02 | -0.008 | 0.024 | 0.111 | -0.069 | 0.044 | -0.045 | 0.014 | -0.014 | 0.025 | 0.014 |
| WASHC2A (UniProt Q641Q2) | 0.007 | 0.019 | -0.053 | 0.063 | -0.065 | -0.011 | -0.009 | -0.005 | 0.02 | 0.038 | 0.025 | -0.28 (active) | -0.033 | 0.137 | -0.061 | 0.012 | 0.062 | -0.047 | 0.062 | -0.229 |
| WAPL isoform 3 (UniProt Q7Z5K2) | 0.052 | -0.009 | 0.128 | -0.027 | 0.038 | -0.273 | -0.006 | -0.003 | 0 | 0.027 | 0.052 | -0.23 | 0.18 | -0.142 | 0 | -0.199 | 0.052 | -0.006 | 0.017 | -0.026 |
| TOE1 (UniProt Q96GM8) | -0.06 | 0.246 | 0.023 | 0.032 | -0.075 | 0.039 | 0.014 | -0.162 | 0.076 | -0.054 | 0.013 | 0 | -0.221 | 0.211 | -0.01 | 0.219 | 0.041 | 0.066 | 0.065 | -0.021 |
| UBAP2L isoform 1 (UniProt Q14157) | 0.016 | -0.014 | 0.011 | 0.059 | -0.05 | 0.213 | 0.074 | 0.103 | -0.248 | -0.114 | -0.034 | 0.077 | 0.009 | -0.008 | 0.022 | -0.007 | -0.062 | -0.056 | 0.034 | -0.026 |
| VPS11 (UniProt Q9H270) | -0.019 | -0.038 | 0.053 | -0.063 | -0.022 | -0.032 | -0.005 | -0.041 | -0.045 | -0.013 | 0.009 | -0.373 (active) | -0.039 | 0.054 | -0.016 | -0.111 | 0.034 | 0.095 | -0.029 | -0.226 |
| VPS37A (UniProt Q8NEZ2) | -0.046 | -0.011 | 0.107 | 0.002 | -0.054 | 0.001 | 0.05 | 0.024 | -0.035 | 0.058 | 0.035 | -0.146 | 0.092 | -0.084 | 0.044 | -0.292 | 0.057 | 0.206 | -0.017 | 0 |
| WBP4 (UniProt O75554) | 0.001 | -0.082 | -0.025 | 0.022 | -0.042 | -0.009 | 0.014 | -0.003 | 0.05 | -0.139 | -0.032 | 0.059 | 0.004 | -0.015 | 0.011 | -0.022 | -0.016 | 0.01 | 0.018 | -0.044 |
